In PubChem BioAssay AID1645860 (Buhrlage Lab, Dana-Farber Cancer Institute and Novartis …, 2021):
The campaign covered roughly 47,000 compounds. About 2,500 (5.3%) were called active. For the sample, actives were picked, then their nearest neighbours and some compounds at random. A number with no mark means an inactive call. Cut-off read from the data, not from the text of the source: active = inhibition above about 30%; inactive = the rest.

biological target: Ubiquitin carboxyl-terminal hydrolase 30 (Homo sapiens) (UniProt Q70CQ3); test: blocks human USP30 ubiquitin-rhodamine cleavage (AID 1645860); conditions: purified USP30, Ub-rhodamine cleavage fluorescence; at 25 µM; stronger effect = higher value
Sequence (Q70CQ3 whole entry, looked up): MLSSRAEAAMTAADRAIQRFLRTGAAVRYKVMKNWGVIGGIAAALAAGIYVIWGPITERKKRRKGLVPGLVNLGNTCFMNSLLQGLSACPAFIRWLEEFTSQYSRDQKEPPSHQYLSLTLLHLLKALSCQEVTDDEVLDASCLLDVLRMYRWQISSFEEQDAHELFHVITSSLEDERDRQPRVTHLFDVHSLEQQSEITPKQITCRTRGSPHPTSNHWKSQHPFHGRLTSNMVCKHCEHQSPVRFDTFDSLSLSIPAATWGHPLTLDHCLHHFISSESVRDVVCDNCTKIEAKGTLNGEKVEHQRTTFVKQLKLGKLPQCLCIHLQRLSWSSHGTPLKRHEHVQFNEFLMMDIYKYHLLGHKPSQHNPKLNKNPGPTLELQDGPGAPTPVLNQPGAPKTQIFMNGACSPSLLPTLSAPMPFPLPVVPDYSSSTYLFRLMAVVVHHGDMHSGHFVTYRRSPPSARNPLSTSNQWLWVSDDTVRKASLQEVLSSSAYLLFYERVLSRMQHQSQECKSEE

Compound | inhibition
Cc1nnn(C23CC4CC(CC(C(=O)NC5CCCC5)(C4)C2)C3)n1 | 21.2%
COc1ccc(C)cc1NC(=O)COC(=O)C1(c2ccccc2F)CCCC1 | 22.5%
CCCCS(=O)(=O)N1C[C@H]2CC[C@@]3(N=C(C)N(CC4CC4)C3=O)[C@H]2C1 | 12.5%
COc1ccc(NC(=O)CS(=O)(=O)c2cn(CC(=O)N3CCCC3)c3ccccc23)cc1 | 30.4% (active)
Cc1ccc(CNC(=O)c2ccc(-c3cncnc3)nc2)cc1C | -42.8%
Cc1ccc(NC(=O)CCn2cnc3c2c(=O)n(C)c(=O)n3C)cc1 | 1.79%
COCc1ccc(C(=O)N2CCC3(CC2)CNC(=O)c2ccccc2O3)cc1 | 14.1%
Cc1cc(F)ccc1NC(=O)c1cc(C2CC2)n2nccc2n1 | -33.1%
CCN(C(=O)c1nc(-c2cccc(F)c2)n2c1CCCCC2)c1ccccc1 | -10.9%
CCCc1cc(=O)oc2cc(OC(=O)C3CCN(C(=O)c4ccc(Cl)cc4)CC3)ccc12 | 29.6%
CCOc1nc2cccnc2n(CC(=O)Nc2ccc(F)cc2F)c1=O | -13%
COc1cc(NC(=O)C2CCCCC2)c(OC)cc1NC(=O)CCC(=O)N1CCCCC1 | -281%
CC1CCCN(c2ccc(-c3nc(-c4cccnc4)no3)cc2[N+](=O)[O-])C1 (stereo not given) | -2.58%
Cc1nc(N(C)C)cc(N2CCN(C(=O)Nc3ccc4c(c3)OCCO4)CC2)n1 | -13.9%
Cc1ccc(-n2c(SCC(=O)N3CCOCC3)nnc2-c2cc3ccccc3o2)cc1 | -10.7%
Cc1ccc(S(=O)(=O)NCc2c(-c3ccccc3)c3cc(C)ccc3[nH]c2=O)cc1 | -9.29%
Cc1cncc(C2CCCN(C(=O)CCc3cc(Cl)no3)C2)n1 (stereo not given) | -18.4%
CC(=O)N1CCn2c(nnc2C2CCCN2)C1 (stereo not given) | 12.2%
Cc1ccc(Cn2c(C)c(CNCCC3=CCCCC3)c(C(=O)O)c2C)cc1 | -1.85%
Cc1ccc(-c2nc(-c3cccc(-c4ccnn4C)c3)no2)cc1 | 4.68%
Cc1ccc(N(C)C(=O)C2CCC(=O)N2S(=O)(=O)c2ccccc2)cc1 (stereo not given) | 20.6%
COc1ccc(C2CC(=O)c3cnc(NC(=O)c4cc(OC)c(OC)c(OC)c4)nc3C2)c(OC)c1 (stereo not given) | 24.2%
NC(=Nc1cccnc1)c1ccc2ccccc2n1 | 4.02%
COc1cccc(C2C(C(=O)Nc3ccccc3C)=C(C)Nc3ncnn32)c1OCc1ccccc1 (stereo not given) | -8.1%

Compound | inhibition
COc1cccc(NC(=O)Nc2nccn(-c3ccccc3)c2=O)c1 | 39.1% (active)
O=c1c(S(=O)(=O)c2cc(F)cc(F)c2)c[nH]c2ccc(F)cc12 | -13.9%
c1ccc(Sc2nc(-c3ccccc3)nc3ccsc23)cc1 | -19%
COc1cccc(-c2ocnc2C(=O)NCc2ccc(OC)c(OC)c2)c1 | -25.4%
Cc1cc(NC2CCCCC2)n2ncc(-c3ccccc3Cl)c2n1 | -16.5%
CN(C)C(=O)C1CN(C(=O)c2n[nH]c3c2CCCC3)CC12CCOCC2 (stereo not given) | -5.3%
COc1ccccc1NC(=O)Nc1ccc(CCc2nc3ccccc3[nH]2)cc1 | -27.4%
COc1ccc(-c2cc(=O)oc3c(C)c(OCc4ccccc4F)ccc23)cc1 | 44% (active)
Cc1noc(-c2cccn2Cc2ccc(F)cc2)n1 | -50.7%
O=C(O)CCNC(=O)/C(=C/c1ccc(Cl)cc1)NC(=O)c1ccco1 | -2.38%
Cc1cccc(-c2nnc(-c3cccc(S(=O)(=O)N4CCCC4)c3)o2)c1 | 10.5%
CCn1cc(-c2ccnc3cc(C(=O)NC4CCOCC4)nn23)c(C)n1 | -12.3%
COc1ccc(C2=Nc3ncnn3C2=NCc2ccc(F)cc2)cc1OC | 0.0164%
CC(=O)Nc1cccc(NC(=O)CSc2cn(CC(=O)N3CCC(C)CC3)c3ccccc23)c1 | -1.08%
Cc1ccc(NC(=O)Cc2nc(-c3ccccc3)n[nH]2)cc1 | 44.3% (active)
Cc1cccc(N2CC(C)Cn3c2nc2c3c(=O)n(CC(=O)OCc3ccccc3)c(=O)n2C)c1 (stereo not given) | -36.6%
c1ccc(-c2ccc(NCc3ccc4c(c3)OCO4)nn2)cc1 | 33.6% (active)
Cn1nc(C(=O)Nc2ccc(F)cc2)c(=O)c2ccccc21 | -0.148%
CCOC(=O)N1CCC(NC(=O)CCc2ccccc2)CC1 | 11.3%
CC(C)C(=O)Nc1nc2ccc(CCC(=O)Nc3ccc(F)cc3)cc2s1 | 26.5%
O=C(CSc1nnc(-c2ccc3c(c2)OCO3)n1-c1ccccc1)OCC(=O)c1ccccc1 | 69.9% (active)
C[C@@H]1O[C@@H](OC2[C@H](Oc3cc(O)c4c(c3)OC(c3ccc(O)cc3)CC4=O)O[C@H](CO)[C@@H](O)[C@@H]2O)[C@H](O)[C@H](O)[C@H]1O (stereo not given in full) | 33% (active)
O=C(Nc1cccc(S(=O)(=O)N2CCCCCC2)c1)c1ccc(N2CCOCC2)c([N+](=O)[O-])c1 | 47.3% (active)
CCOc1ccc2[nH]c3c(=O)n(Cc4cccnc4)cnc3c2c1 | 22%

Compound | inhibition
CC(C)=CCC(O)C1=CC(=O)c2c(O)ccc(O)c2C1=O (stereo not given) | 74.5% (active)
CC(C)C(=O)Nc1nc2cc(NS(=O)(=O)c3ccccc3)ccc2s1 | 36.4% (active)
CN1CCN(C(=O)C2=NOC3(CCCNC3)C2)C(c2ccccc2)C1 (stereo not given) | -3.49%
Cc1cccc(NC(=O)Nc2ccc3c(c2)N(S(=O)(=O)c2ccccc2)CC3)c1C | 30.5% (active)
O=C(COC(=O)c1ccc(F)c(S(=O)(=O)N2CCOCC2)c1)NCc1ccc2c(c1)OCO2 | -3.24%
O=C(CN1CCN(CC(=O)Nc2ccc3c(c2)OCO3)CC1)Nc1ccc(F)cc1 | -29.4%
CC(CCc1ccccc1)NC(=O)c1cc2cc(Oc3ccccc3)ccc2[nH]1 (stereo not given) | 8.29%
CNC(=O)c1sc2nccnc2c1C1CCN(C(=O)c2cccc(F)c2)CC1 | 13.3%
CC(OC(=O)c1cn(-c2ccccc2)nc1-c1cccnc1)C(=O)Nc1cccc(S(=O)(=O)N(C)C)c1 (stereo not given) | 55.1% (active)
O=C(Cc1nc(-c2ccccn2)n[nH]1)NC1CCCCCC1 | -21.9%
CC(CCc1ccccc1)NC(=O)/C=C/c1cccc([N+](=O)[O-])c1 (stereo not given) | 34.1% (active)
O=C(CSc1nccn1C1CCCCC1)Nc1ccccc1F | 24.6%
Cc1nn(-c2cccc(F)c2)c2c1c(C)c(CCC(=O)NCc1ccccn1)c(=O)n2C | 58.6% (active)
CCn1c(SCC(=O)Nc2ccc3c(c2)OCCO3)nnc1C(C)C | 9.74%
COc1cccc(NC(=O)c2nnn(Cc3nc(-c4cccc(C)c4)oc3C)c2N)c1 | -2.05%
Cn1c(CCN2CCOCC2)nc2cc(NC(=O)c3ccco3)ccc21 | -0.464%
CCc1ccc(-n2nnc(C(=O)Nc3nnc(CC)s3)c2C)cc1 | 30.5% (active)
COc1cc(NC(=O)c2noc3c2CCc2sccc2-3)cc(OC)c1 | 8.21%
O=c1ccc(-c2nc(-c3cnccn3)no2)cn1Cc1cccc(Br)c1 | -4.12%
CC(=O)CCCSc1ncnc2c1sc1nc(N3CCOCC3)c3c(c12)CC(C)(C)OC3 | 36.7% (active)
COc1ccc(N(CC(=O)NCc2ccco2)S(=O)(=O)c2ccccc2[N+](=O)[O-])c(OC)c1 | 3.13%
COc1ccc(CCNC(=O)Cn2c(=O)n(CC3CCC(C(=O)NC4CCCC4)CC3)c(=O)c3ccccc32)cc1OC (stereo not given) | 16.9%
CC(C)(C)C(=O)Cn1c(=O)n(Cc2ccco2)c(=O)c2ccccc21 | 1.71%
N#Cc1ccc(-c2cccc(C(F)(F)F)c2)n(Cc2c(F)cccc2Cl)c1=O | 17.6%

Compound | inhibition
COc1ccc(C(NC(=O)CN(C)Cc2ccc3c(c2)OCO3)c2ccccc2)cc1 (stereo not given) | 42% (active)
CC(C)(C)CC(=O)N1CCN(c2ccc(N3CCCC3)nn2)CC1 | -15.1%
Cc1cccc(NC(=O)c2csc(-c3cn(C)c4ncccc34)n2)c1 | -7.75%
Cc1cccc(NC(=O)Cn2c(C)ccc(NC(=O)Nc3cccc(C)c3)c2=O)c1 | 34.8% (active)
O=C(Cn1cc(S(=O)(=O)Cc2ccccc2Cl)c2ccccc21)N1CCCCCC1 | -0.265%
CNC(=O)Nc1ccc(C2(C(=O)NC3CCCC3)CCC2)cc1 | -19.9%
Cc1nc(-c2cccc(S(=O)(=O)Nc3ccccc3C)c2)no1 | -3.5%
Cc1noc(C)c1CSc1ccccc1C(=O)N(C)Cc1ccc2c(c1)OCO2 | 25.1%
COc1ccccc1-n1ccnc(NC(=O)c2cccc(F)c2)c1=O | 11%
CC(C)c1noc(-c2ccc(-n3cnc(C(=O)NC4CC4)c3)nc2)n1 | 1.32%
CCOc1ccc(Nc2cc(C(=O)NCCN3CCCC3)c3ccccc3n2)cc1 | 29.9%
O=C(CCCOc1ccc(F)cc1F)N1CCC(c2[nH]nc3nccnc23)CC1 | -12.7%
CSc1ccccc1NC(=O)c1ccc(N2CCCC2)nn1 | 77.3% (active)
CNc1nc(C2CCNCC2)nc2c1CCN(S(=O)(=O)c1ccccc1Cl)C2 | -118%
O=C(O)C1(Cc2nc3ccccc3s2)CCCCC1 | 11.5%
O=C(Cn1c(=O)n(Cc2ccc3c(c2)OCO3)c(=O)c2cccnc21)Nc1ccc(F)cc1 | 21.5%
COc1ccc(C(CNC(=O)c2oc3ccccc3c2C)N2CCOCC2)cc1 (stereo not given) | 0.732%
Cc1cccnc1NC(=O)C1c2ccccc2C(=O)N(C)C1c1cccs1 (stereo not given) | 7.71%
Cc1c(-c2nn3c(-c4ccco4)nnc3s2)cccc1[N+](=O)[O-] | -45.6%
O=C(NC1CCCCCC1)c1nc(Cn2cnc3ccccc3c2=O)no1 | 9.85%
N#Cc1ccc(C(=O)Nc2cccc(-c3noc(C4CC4)n3)c2)c(F)c1 | 13.2%
Cc1cccc(NS(=O)(=O)c2ccc3nnc(C)n3c2)c1 | -4.01%
CC(C)(C)OC(=O)N1CCC2(CC1)NC(=O)C1(CCCCC1)N2 | 16.4%
